Reference: PMC4336329 (PLoS ONE, 2015)
The whole screen tested about 310,000 compounds, of which about 14,000 (4.5%) showed an effect of 50% or more. The effect is printed as a negative number. The list comes from a sample in which strong results are over-represented; it also holds similar structures and randomly drawn compounds.

target: human ether-à-go-go-related gene (hERG) potassium channel (human, UniProt Q12809); test: primary screen, population patch clamp on CHO cells stably expressing hERG; higher = less effect of the substance
Sequence (Q12809 whole entry, looked up): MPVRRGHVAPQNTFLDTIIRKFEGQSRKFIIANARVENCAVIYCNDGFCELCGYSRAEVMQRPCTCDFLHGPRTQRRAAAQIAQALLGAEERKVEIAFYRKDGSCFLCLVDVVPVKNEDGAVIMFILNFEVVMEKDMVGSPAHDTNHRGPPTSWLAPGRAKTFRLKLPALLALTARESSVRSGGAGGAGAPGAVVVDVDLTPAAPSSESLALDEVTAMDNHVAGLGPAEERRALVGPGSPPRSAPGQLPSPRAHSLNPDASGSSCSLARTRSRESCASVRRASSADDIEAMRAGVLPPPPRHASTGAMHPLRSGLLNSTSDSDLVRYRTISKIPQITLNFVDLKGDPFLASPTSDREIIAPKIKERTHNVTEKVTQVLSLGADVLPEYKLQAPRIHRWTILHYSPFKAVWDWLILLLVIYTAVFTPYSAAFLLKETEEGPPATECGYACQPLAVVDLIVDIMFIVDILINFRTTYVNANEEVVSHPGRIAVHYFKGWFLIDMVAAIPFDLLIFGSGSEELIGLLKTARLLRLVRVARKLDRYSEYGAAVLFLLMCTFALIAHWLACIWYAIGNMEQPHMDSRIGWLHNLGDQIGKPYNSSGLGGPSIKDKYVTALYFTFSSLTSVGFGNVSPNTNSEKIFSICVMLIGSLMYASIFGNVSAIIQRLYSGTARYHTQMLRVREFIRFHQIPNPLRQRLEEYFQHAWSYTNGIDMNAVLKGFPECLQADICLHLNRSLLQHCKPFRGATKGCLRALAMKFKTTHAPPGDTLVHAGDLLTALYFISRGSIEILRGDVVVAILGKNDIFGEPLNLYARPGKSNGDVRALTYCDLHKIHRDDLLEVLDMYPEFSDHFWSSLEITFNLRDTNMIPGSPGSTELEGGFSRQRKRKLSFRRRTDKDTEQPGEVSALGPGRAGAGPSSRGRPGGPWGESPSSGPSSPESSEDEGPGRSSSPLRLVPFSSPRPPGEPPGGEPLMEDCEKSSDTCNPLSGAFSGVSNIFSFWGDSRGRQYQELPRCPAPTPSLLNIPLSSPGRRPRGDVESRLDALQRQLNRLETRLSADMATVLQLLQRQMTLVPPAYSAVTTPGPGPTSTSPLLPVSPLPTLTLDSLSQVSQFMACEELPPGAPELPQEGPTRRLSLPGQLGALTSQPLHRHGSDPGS
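Further: peak tail current of the secondary pulse compared with the same well before compound.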

Structure (SMILES) | hERG current change (%, negative = inhibition) at 10uM [%]
C/C(=N\NC(=O)c1ccc(C)cc1)c1c(C)[nH]n(-c2ccccc2)c1=O | 14.2
COc1ccc(C[C@H]2NC[C@H](O)[C@H]2OC(C)=O)cc1 | 5.98
O=C(c1cccc(Br)c1)N1CCN(c2cnn(-c3ccccc3)c(=O)c2Cl)CC1 | -47.4
COc1ccc(CC2(CO)CCN(Cc3cccn3-c3ccccn3)CC2)cc1 | -75.4
Cc1ccc(NC(=O)N2CCC(NC(=O)C(C)(C)C)CC2)cc1 | 10.1
O=C(c1cccs1)N1CCN(c2nc3ccc([N+](=O)[O-])cc3s2)CC1 | -7.47
COc1cc(CNC(C)(C)C)cc(Br)c1OCc1cccs1.Cl | -28.7
CC(c1ccco1)N(C(=O)COc1ccc(Cl)cc1)c1ccccn1 (stereo not drawn) | -12.7
Cc1cc(NC(=O)COc2ccc(F)c(Cl)c2)no1 | 17.7
O=S(=O)(N1CCOCC1)N1CCN(c2ccccc2F)CC1 | -8.17
COc1ccc(C(=O)N/N=C\c2coc3ccccc3c2=O)cc1 | 6.36
N=c1c(C(=O)NCc2ccc(F)cc2)cc2c(=O)n3ccccc3nc2n1CCCN1CCOCC1 | -83
Cl.Fc1ccc(Cn2nnnc2CN2CCc3ccccc3C2)cc1 | -10.6
CNC(=O)CSc1nccn1Cc1ccc(Cl)cc1 | -64.9
COc1ccc(O)c(CN2CCC(n3nccc3NC(=O)c3ccccc3Cl)CC2)c1 | -40.6
Cc1ccc2cc3cc(C(=O)NCCCN4CCc5ccccc5C4)oc3nc2c1 | -54.9
Cc1ccc(S(=O)(=O)NC(C)(C)CN2CCCCC2)cc1 | 3.77
O=C(NNC(=O)c1cccc2ccccc12)c1ccccc1O | 4.19
O=C(NCCCn1ccnc1)/C(=C\c1ccc(Br)cc1)NC(=O)c1ccccc1 | -75.8
N#Cc1ccc(N2CCN(C(=O)c3cccs3)CC2)c(F)c1 | -55.7
Cc1ccc(OCC(=O)N(C)CC(=O)Nc2ccc(F)cc2)c([N+](=O)[O-])n1 | -24.2

Structure (SMILES) | hERG current change (%, negative = inhibition) at 10uM [%]
O=C(Cc1ccc([N+](=O)[O-])cc1)NC1CCCCCC1 | 7.55
O=S(=O)(c1ccccc1F)N1CCN(Cc2cc3c(cc2O)OCO3)CC1 | -11.8
COc1ccc(N(C(=O)Cn2nnc(-c3ccc(F)cc3)n2)C(C)C(=O)NC2CCCC2)cc1 (stereo not drawn) | -22
CCCN(CC(=O)Nc1ccccc1C)C(=O)c1ccc(C(=O)c2ccccc2)cc1 | -25.9
CC(C)CN1CCC(C(=O)NCC2CCCO2)CC1.O=C(O)C(=O)O (stereo not drawn) | -3.21
COc1ccc(CNC(=O)c2c(C)nc3ccccn23)cc1 | -12.1
CN1CCc2c(sc(NC(=O)c3ccco3)c2C(N)=O)C1.Cl | -17
O=C(CN1C(=O)NC2(CCCC2)C1=O)OCc1ccc(Cl)cc1Cl | -20.9
Cc1ccc(OCCOc2cccc(Br)c2)c([N+](=O)[O-])n1 | 0.558
CCc1nn(CCCC(=O)NCc2cc(Br)ccc2OC)c(=O)c2cc3occc3n12 | -2.73
Cc1ccc(C)c2[nH]c(=O)c(CN(CCN3CCCC3)C(=O)Nc3ccc(F)cc3)cc12 | -75.7
CCC(=O)N1CC2(c3ccccc3)CN(C(=O)CC)CC(c3ccccc3)(C1)C2=O | 5.6
N#CC1=C(N)OC2=C(C(=O)CCC2)[C@]12C(=O)N(CC(N)=O)c1ccccc12 | 4.73
O=C(CSc1ncccn1)NCc1ccc(Cl)cc1 | 4.02
CN(C)S(=O)(=O)c1cccc(C(=O)NCC(=O)NC2CCN(Cc3ccccc3)CC2)c1 | 3.32
COc1ccc(S(=O)(=O)N(C)CC(=O)N2CCC(C)CC2)cc1Cl | -0.646
COCCn1c(=N)c(C(=O)NCCc2ccc(OC)cc2)cc2c(=O)n3cccc(C)c3nc21 | -84.8
CN1CCN(CCCN2c3ccccc3Sc3ccc(C(F)(F)F)cc32)CC1.Cl | -30.4
CCN(CC1CCCN(CCc2cccc(F)c2)C1)C(=O)c1cc2ccccc2o1 (stereo not drawn) | -79.6
Cc1cc(NC(=O)COC(=O)c2cc(S(=O)(=O)N(C)c3ccccc3)ccc2Cl)no1 | 0.766
COc1ccc2c(c1)c(C(O)CN1CCN(Cc3ccc4c(c3)OCO4)CC1)c(C)n2C (stereo not drawn) | -11

Structure (SMILES) | hERG current change (%, negative = inhibition) at 10uM [%]
CCC(NC(=O)CNC(=O)CNC(=O)c1ccc(Cl)cc1Cl)c1ccc(C)cc1 (stereo not drawn) | 22.2
Cc1cc(N2CCC(C(=O)NC3CC3)CC2)nc(-c2ccccc2)n1 | -46
CC(C)C[C@@H](CC#N)N1CCN(CCc2ccccc2)CCC1=O | 2.01
COc1ccc(-c2nc3ccc(C)cn3c2NCc2ccc3c(c2)OCO3)cc1 | -34.1
Cc1ccc(CN2CC(C(=O)Nc3nnc(SCc4c(Cl)cccc4Cl)s3)CC2=O)cc1 (stereo not drawn) | 14.1
CC(C(=O)Nc1nccs1)N1C(=O)c2ccccc2S1(=O)=O (stereo not drawn) | 11.5
Cc1ccc(-c2nc3ccccn3c2NCc2ccc3c(c2)OCO3)cc1 | -69.3
CC(C(=O)NC1CCCc2ccccc21)N1CCN(Cc2ccc3c(c2)OCO3)CC1 (stereo not drawn) | -51.9
COC(=O)C1=C(C(=O)OC)[C@@H]2N(C)c3ccccc3[C@@]23C[C@@H](C(=O)OC)N(C(=O)c2ccco2)C3=N1 | -13.9
CN(C)CCCNC(=O)/C(=C\c1ccc(-c2ccc(Br)cc2)o1)NC(=O)c1ccccc1 | -75.1
O=C(O)c1ccc([N+](=O)[O-])c2c1C(=O)c1ccccc1C2=O | 23.5
O=C(Nc1cccc(-c2cccc(Cl)c2)c1)C1CCN(Cc2ccccn2)CC1 | -77.8
CCOc1ccccc1CN1CCN(Cc2nc3c(s2)CCCC3)CC1CCO (stereo not drawn) | -67.9
COc1ccc(/C=N/NC(=O)c2ccccc2O)cc1CN1CCOCC1 | -12.8
Cc1ccc(-c2csc3nnc(SCC(=O)N4CCN(Cc5ccccc5)CC4)n23)cc1 | -55.3
CCC12CN3CCN(CC(C3)/C1=N/NC(N)=O)C2 | 21
COc1ccc(-c2nn(-c3ccccc3C)cc2CNC(C)c2cn(C)nc2C)cc1F (stereo not drawn) | -1.99
COc1cc(N(C)C)c([N+](=O)[O-])cc1C(=O)NC(C)CNc1ccc([N+](=O)[O-])cc1Cl (stereo not drawn) | -2.36
O=C(Nc1ccc(C2=NCCN2)cc1)c1ccc(C(=O)Nc2ccc(C3=NCCN3)cc2)c([N+](=O)[O-])c1 | 20.1
CC(C)NC(=O)Cn1c(SCC(=O)c2ccc(F)cc2)nc2ccccc21 | 6.27
CCOC(=O)c1ccc(NC(=O)COc2ccccc2CNCCO)cc1 | -24
